Measured values published in PubChem BioAssay (Tox21).
Records with an inconclusive call do not appear. The source made the active and inactive calls. Unless noted, calls come from the whole dose curve.

Tests used:
[1] = Nuclear factor erythroid 2-related factor 2/antioxidant responsive element (Nrf2/ARE) small molecule agonists: qHTS cell viability counter screen in human keratinocytes (AID 1919968; active = well fitted curve in the direction sought with a large enough effect in the repeat runs; an effect the other way counts as inactive or inconclusive; note: nearly all actives have a fitted effect of over 55% in size)
Method in brief: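 CellTiter-Fluor fluorescence, read 1 h after reagent, gave viability in the same wells as the ARE-luciferase assay. KeratinoSens cells (1,500/well) had 23 h compound exposure at 37 C/5% CO2 following 5 h plating.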

[2] = Nuclear factor erythroid 2-related factor 2/antioxidant responsive element (Nrf2/ARE) small molecule agonists: luciferase reporter gene qHTS assay in human keratinocytes (AID 1919969); note: nearly all actives have a fitted effect of over 35% in size
[3] = target: Gonadotropin-releasing hormone receptor (Homo sapiens) (UniProt P30968); test: Human gonadotropin-releasing hormone receptor (GnRHR) small molecule agonists, calcium flux assay in GnRHR-HEK293 cells (AID 1920063); note: nearly all actives have a fitted effect of over 35% in size
Method in brief: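 Agonist mode: compounds at 15 concentrations, in triplicate, went onto calcium dye-loaded GnRHR-HEK293 cells. Intracellular calcium was then followed as 480/540 nm fluorescence at 1 s intervals over 3 min.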

[4] = target: KiSS-1 receptor (Homo sapiens) (UniProt Q969F8); test: Human kisspeptin (KISS1R) small molecule agonists, calcium flux assay in KISS1R-HEK293 cells (AID 1920064; active = well fitted curve in the direction sought with a large enough effect in the repeat runs; an effect the other way counts as inactive or inconclusive)
Method in brief: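 Agonist mode: intracellular calcium rise tracked at 1 s intervals over 3 min (480/540 nm) immediately after compound addition to dye-loaded KISS1R-HEK293 stable cells. Each compound tested at 15 concentrations in triplicate.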

[5] = G protein-coupled receptor (GPCR) small molecule agonists, calcium flux assay: HEK293 wild type cell line counter screen (AID 1920065)
Method in brief: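 Calcium flux counter screen: compound added in agonist mode at 15 concentrations in triplicate to dye-loaded parental HEK293 cells. Fluorescence (480/540) read kinetically for 3 min; ATP served as positive control.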

[6] = p53 small molecule agonists, cell-based qHTS assay with human liver microsomes (AID 1963577);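 note: p53 response element beta-lactamase reporter cells with liver microsomes plus NADPH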
Method in brief: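 HLM-supplemented p53RE-bla reporter assay: 16 h compound exposure at 37 C, microsomes and NADPH each 0.5 mg/mL final, read by fluorescence intensity.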

[7] = p53 small molecule agonists, cell-based qHTS assay with rat liver microsomes (AID 1963578)
Method in brief: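 Quantitative HTS of the Tox21 10K library: p53RE-bla cells, rat liver microsomes plus NADPH at 0.5 mg/mL final each, 16 h at 37 C, beta-lactamase fluorescence detection.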

[8] = p53 small molecule agonists, cell-based qHTS assay with human liver microsomes: qHTS cell viability counter screen (AID 1963579); note: nearly all actives have a fitted effect of over 45% in size
Method in brief: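 Viability of p53RE-bla cells is measured as CellTiter-Glo luminescence following a 16 h, 37 C incubation with compound, liver microsomes from human donors and NADPH.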

[9] = p53 small molecule agonists, cell-based qHTS assay: qHTS cell viability counter screen (AID 1963581); note: nearly all actives have a fitted effect of over 45% in size
Method in brief: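 Counter screen read by CellTiter-Glo luminescence (ATP content, 30 min at room temperature), run in the same wells as the beta-lactamase reporter read. HCT-116 p53RE-bla cells saw compounds for 16 h at 37 C.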

[10] = p53 small molecule agonists, cell-based qHTS assay (AID 1963582; active = well fitted activation curve with a large enough effect in the signal ratio in the repeat runs, not every such curve was filed as active; the % refers to the signal ratio)
Method in brief: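 Read-out is beta-lactamase FRET fluorescence after 2 h at room temperature with LiveBLAzer B/G substrate. p53 response element-bla cells were treated 16 h at 37 C with compounds in DMSO, added 5 h after seeding.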

[11] = target: 5-hydroxytryptamine receptor 2A (Homo sapiens) (UniProt P28223); test: 5-hydroxytryptamine receptor 2A (HTR2A) small molecule antagonists, cell-based qHTS assay (AID 1963586); note: nearly all actives have a fitted effect of over 45% in size
Method in brief: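 CHO cells stably expressing human HTR2A were plated for 18 h at 37 C, then loaded with calcium dye for 1 h. Compounds were preincubated 5 min at room temperature before DOI (4 nM solution) was added. Kinetic fluorescence was read for 3 min.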

[12] = target: 5-hydroxytryptamine receptor 2A (Homo sapiens) (UniProt P28223); test: 5-hydroxytryptamine receptor 2A (HTR2A) small molecule agonists, cell-based qHTS assay (AID 1963587); note: nearly all actives have a fitted effect of over 30% in size
Method in brief: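 Kinetic calcium-flux fluorescence (2 min, 1 sec intervals) after compound addition in agonist mode. HTR2A-CHO cells were cultured 18 h, then dye-loaded 1 h at 37 C.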

[13] = target: Muscarinic acetylcholine receptor M1 (Homo sapiens) (UniProt P11229); test: Cholinergic receptor muscarinic 1 (CHRM1) small molecule antagonists, cell-based qHTS assay (AID 1963588); note: nearly all actives have a fitted effect of over 40% in size
Method in brief: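 Compounds were tested at 15 concentrations in three independent runs. Dye-loaded CHRM1-CHO cells were exposed 5 min at room temperature before stimulation by acetylcholine added at 50nM. Intracellular calcium was read kinetically on FDSS for 3 min.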

[14] = target: Muscarinic acetylcholine receptor M1 (Homo sapiens) (UniProt P11229); test: Cholinergic receptor muscarinic 1 (CHRM1) small molecule agonists, cell-based qHTS assay (AID 1963589); note: nearly all actives have a fitted effect of over 35% in size
Method in brief: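 Agonist-mode calcium-flux screen: compounds at 15 concentrations, three independent runs, were pin-transferred onto dye-loaded human CHRM1-CHO cells. Fluorescence was then recorded kinetically every second over minutes.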

[15] = cAMP Responsive Elements (CRE) small molecule agonists, cell-based qHTS assay (AID 1963590)
Method in brief: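 Agonist mode: compound added to CRE-bla HEK 293T cells (2,000/well, 18 h after plating) for 3 h at 37 C/5% CO2. Reporter activity detected via FRET beta-lactamase substrate, 2 h room-temperature loading.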

[16] = cAMP Responsive Elements (CRE) small molecule antagonists, cell-based qHTS assay (AID 1963591; active = well fitted inhibition curve with a large enough effect in the signal ratio in the repeat runs, not every such curve was filed as active; the % refers to the signal ratio)
Method in brief: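 Antagonist mode: compounds are added alongside the adenylyl cyclase activator NKH477 (0.25 uM final) to CRE-bla HEK293T cells for 3 h. LiveBLAzer FRET substrate, 2 h at room temperature, reports bla expression.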

[17] = target: Beta-2 adrenergic receptor (Homo sapiens) (UniProt P07550); test: Adrenergic beta2 receptor (ADRB2) small molecule antagonists, cell-based qHTS assay (AID 1963592); note: series mostly up to about 92 µM; nearly all actives have a fitted effect of over 50% in size
Method in brief: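 Assay format: CHO-ADRB2 cells, 18-20hr seeding at 37C/5% CO2, then compound plus 1nM isoproterenol agonist mix for 0.5hr RT. Homogeneous time-resolved fluorescence cAMP detection after 1hr, expressed as 665/615 nm ratio.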

[18] = target: D(2) dopamine receptor (Homo sapiens) (UniProt P14416); test: Dopamine D2 receptor (DRD2) small molecule agonists, cell-based qHTS assay (AID 1963594); note: nearly all actives have a fitted effect of over 35% in size
Method in brief: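 cAMP accumulation in DRD2-HEK293 cells measured by HTRF after 1 h detection; compounds added 10 min before NKH477 (200nM […]) forskolin-analogue stimulation, 30 min at room temperature, with Ro20-1724 present at 0.1 mM final.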

[19] = target: D(2) dopamine receptor (Homo sapiens) (UniProt P14416); test: Dopamine D2 receptor (DRD2) small molecule antagonists, cell-based qHTS assay (AID 1963595; active = well fitted inhibition curve with a large enough effect in the signal ratio in the repeat runs, with a control signal flat; the % refers to the signal ratio)
Method in brief: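 Cells were plated and grown for 24 h at 37 °C. Ro20-1724 (0.1 mM final) went in first, then compound for 10 min. NKH477 (200 nM) with quinpirole (12 nM) followed for 30 min at RT, then HTRF detection reagents for 1 h.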
% is set by controls: 0 for no effect and ±100 for the full control effect.

Chain of 5-hydroxytryptamine receptor 2A (Homo sapiens) (P28223 whole entry, looked up): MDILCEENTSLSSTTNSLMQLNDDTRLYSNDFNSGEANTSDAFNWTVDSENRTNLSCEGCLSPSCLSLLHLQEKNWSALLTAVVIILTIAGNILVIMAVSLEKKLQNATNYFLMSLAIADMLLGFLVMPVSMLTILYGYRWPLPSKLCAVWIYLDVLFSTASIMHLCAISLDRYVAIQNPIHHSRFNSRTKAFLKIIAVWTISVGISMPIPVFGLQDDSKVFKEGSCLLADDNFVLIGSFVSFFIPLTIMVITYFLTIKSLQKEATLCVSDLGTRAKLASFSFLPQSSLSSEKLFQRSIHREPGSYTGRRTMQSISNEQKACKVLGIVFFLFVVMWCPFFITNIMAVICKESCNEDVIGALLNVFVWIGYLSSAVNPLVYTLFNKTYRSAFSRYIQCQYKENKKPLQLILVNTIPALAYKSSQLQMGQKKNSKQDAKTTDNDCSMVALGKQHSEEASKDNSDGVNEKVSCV
Chain of Gonadotropin-releasing hormone receptor (Homo sapiens) (P30968 whole entry, looked up): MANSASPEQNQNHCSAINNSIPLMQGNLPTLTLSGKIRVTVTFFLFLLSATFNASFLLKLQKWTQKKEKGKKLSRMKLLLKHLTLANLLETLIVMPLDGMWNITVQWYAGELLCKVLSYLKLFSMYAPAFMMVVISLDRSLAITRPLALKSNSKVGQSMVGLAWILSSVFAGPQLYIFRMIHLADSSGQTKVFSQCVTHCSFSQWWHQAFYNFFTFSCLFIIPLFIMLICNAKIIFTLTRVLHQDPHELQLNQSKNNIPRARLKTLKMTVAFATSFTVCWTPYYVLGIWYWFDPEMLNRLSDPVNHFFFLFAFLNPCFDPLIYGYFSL
Chain of Beta-2 adrenergic receptor (Homo sapiens) (P07550 whole entry, looked up): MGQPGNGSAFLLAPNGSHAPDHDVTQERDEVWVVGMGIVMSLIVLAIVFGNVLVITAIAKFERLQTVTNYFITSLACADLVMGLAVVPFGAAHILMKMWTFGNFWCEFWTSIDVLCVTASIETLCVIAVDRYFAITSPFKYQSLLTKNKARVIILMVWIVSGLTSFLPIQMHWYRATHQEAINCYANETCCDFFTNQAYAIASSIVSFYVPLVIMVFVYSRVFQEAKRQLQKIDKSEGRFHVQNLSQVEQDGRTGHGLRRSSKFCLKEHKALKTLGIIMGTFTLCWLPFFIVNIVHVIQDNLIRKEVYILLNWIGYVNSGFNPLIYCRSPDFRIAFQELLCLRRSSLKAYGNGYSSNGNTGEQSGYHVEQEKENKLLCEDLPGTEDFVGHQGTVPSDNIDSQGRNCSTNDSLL
Chain of D(2) dopamine receptor (Homo sapiens) (P14416 whole entry, looked up): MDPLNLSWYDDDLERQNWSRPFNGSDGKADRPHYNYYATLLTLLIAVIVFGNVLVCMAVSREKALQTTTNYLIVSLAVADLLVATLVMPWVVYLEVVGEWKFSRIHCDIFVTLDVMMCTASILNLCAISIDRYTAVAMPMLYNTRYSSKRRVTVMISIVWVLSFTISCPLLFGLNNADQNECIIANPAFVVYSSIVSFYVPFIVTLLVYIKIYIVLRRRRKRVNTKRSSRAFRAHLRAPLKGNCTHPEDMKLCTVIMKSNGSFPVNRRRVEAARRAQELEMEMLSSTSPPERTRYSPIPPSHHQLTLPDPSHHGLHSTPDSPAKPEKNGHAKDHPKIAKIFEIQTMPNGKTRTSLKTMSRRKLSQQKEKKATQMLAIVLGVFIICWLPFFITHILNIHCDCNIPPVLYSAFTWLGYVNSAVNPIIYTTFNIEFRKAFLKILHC
Chain of Muscarinic acetylcholine receptor M1 (Homo sapiens) (P11229 whole entry, looked up): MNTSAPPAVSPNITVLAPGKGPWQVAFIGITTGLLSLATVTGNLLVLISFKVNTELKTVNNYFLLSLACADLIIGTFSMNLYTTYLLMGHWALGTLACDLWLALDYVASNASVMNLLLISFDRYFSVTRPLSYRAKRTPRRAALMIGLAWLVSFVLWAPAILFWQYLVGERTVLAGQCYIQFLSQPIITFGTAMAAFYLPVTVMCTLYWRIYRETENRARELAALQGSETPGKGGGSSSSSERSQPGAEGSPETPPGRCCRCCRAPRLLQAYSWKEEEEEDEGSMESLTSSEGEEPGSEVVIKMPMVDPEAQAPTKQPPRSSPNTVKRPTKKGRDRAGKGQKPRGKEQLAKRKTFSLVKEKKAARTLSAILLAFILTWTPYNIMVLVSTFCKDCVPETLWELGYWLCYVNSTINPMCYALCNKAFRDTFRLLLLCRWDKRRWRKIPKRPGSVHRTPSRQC
Chain of KiSS-1 receptor (Homo sapiens) (Q969F8 whole entry, looked up): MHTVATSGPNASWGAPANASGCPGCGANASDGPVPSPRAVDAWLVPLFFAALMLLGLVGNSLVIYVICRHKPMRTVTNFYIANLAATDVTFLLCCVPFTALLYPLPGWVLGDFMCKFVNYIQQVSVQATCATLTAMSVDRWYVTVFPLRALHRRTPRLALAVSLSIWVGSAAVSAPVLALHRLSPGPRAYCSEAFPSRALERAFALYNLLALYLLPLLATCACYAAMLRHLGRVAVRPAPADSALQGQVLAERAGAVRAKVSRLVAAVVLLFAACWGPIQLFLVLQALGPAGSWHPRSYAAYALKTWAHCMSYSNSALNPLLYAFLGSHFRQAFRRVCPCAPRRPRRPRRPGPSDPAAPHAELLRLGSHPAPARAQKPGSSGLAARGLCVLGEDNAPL

O=C(O)C(S)C(S)C(=O)O (configuration not stated)
inactive: Potency [1] | Potency [2] | Potency [3] | Potency [4] | Potency [5] | Potency [6] | Potency [7] | Potency [8] | Potency [9] | Potency [10] | Potency [11] | Potency [12] | Potency [13] | Potency [14] | Potency [15] | Potency [16] | Potency [17] | Potency [18] | Potency [19]

COC(=O)Nc1ccc(Cl)c(Cl)c1
inactive: Potency [1] | Potency [2] | Potency [3] | Potency [4] | Potency [5] | Potency [6] | Potency [7] | Potency [8] | Potency [9] | Potency [10] | Potency [11] | Potency [12] | Potency [13] | Potency [14] | Potency [15] | Potency [16] | Potency [17] | Potency [18] | Potency [19]

CC(C)CCCC(C)CCCC(C)CCCCC(C)CCCC(C)CCCC(C)C (configuration not stated)
inactive: Potency [1] | Potency [2] | Potency [3] | Potency [4] | Potency [5] | Potency [6] | Potency [7] | Potency [8] | Potency [9] | Potency [10] | Potency [11] | Potency [12] | Potency [13] | Potency [14] | Potency [15] | Potency [16] | Potency [17] | Potency [18] | Potency [19]

CC1=C(C=O)C(C)(C)CC=C1
inactive: Potency [1] | Potency [2] | Potency [3] | Potency [4] | Potency [5] | Potency [6] | Potency [7] | Potency [8] | Potency [9] | Potency [10] | Potency [11] | Potency [12] | Potency [13] | Potency [14] | Potency [15] | Potency [16] | Potency [17] | Potency [18] | Potency [19]

COC(=O)c1ccc2cc(C(=O)OC)ccc2c1
inactive: activity change, negative = cytotoxicity [1] 1.05% [at 19 µM] | activity, positive = activation [2] 20.6% [at 19 µM] | activity change [3] 0.0273% [at 11.8 µM, stronger effect = higher value] | activation [4] 2.25% [at 15.8 µM] | activation [5] 0.0113% [at 11.8 µM] | activation [6] -11.1% [at 13.5 µM] | activation [7] -1.04% [at 13.6 µM] | activity change, negative = cytotoxicity [8] -6.68% [at 13.5 µM] | activity change, negative = cytotoxicity [9] 11% [at 13.5 µM] | activation [10] -2.37% [at 13.5 µM] | activity, negative = inhibition [11] 2.21% [at 12.7 µM] | activation [12] -0.775% [at 15.9 µM] | activity, negative = inhibition [13] -8% [at 12.6 µM] | activation [14] 0.0556% [at 15.8 µM] | activity change, negative = inhibition [17] -9.16% [at 19 µM] | activation [18] -0.16% [at 19 µM] | activity change, negative = inhibition [19] -2.05% [at 18.9 µM]

O=C(O)c1cccnc1C(=O)O
inactive: Potency [1] | Potency [2] | Potency [3] | Potency [4] | Potency [5] | Potency [6] | Potency [7] | Potency [8] | Potency [9] | Potency [10] | Potency [11] | Potency [12] | Potency [13] | Potency [14] | Potency [15] | Potency [16] | Potency [17] | Potency [18] | Potency [19]
